An excerpt weighted towards active compounds, which were near 2.2% of everything screened.
HTR2A ag: mouse Htr2a agonists via beta-arrestin recruitment, primary screen, cell-based, luminescence | 5-hydroxytryptamine receptor 2A (Mus musculus), P35363 | AID 624169, 2012 | CHO-K1 mHTR2A beta-arrestin complementation; percent of 30 µM serotonin response | activation, % at 7.6 µM | actives 0.66% (n = 360,000);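 active means activation above a run cutoff, the mean activation of all tested compounds plus 3 SD, cut at about 14% in these data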;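 further: 0% = plate median of compound wells and 100% = 30 µM serotonin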
MEX-5 binding: MEX-5 zinc finger RNA-binding disruptors – biochemical, C. elegans, fluorescence polarization, MLPCN library, primary screen | Zinc finger protein mex-5 (Caenorhabditis elegans), Q9XUB2 | MEX-5/FITC-TCR2 RNA binding; stronger effect = lower value | activity score (negative = inhibition of binding), % at 10 µM | actives 0.38% (n = 300,000) | AID 1832, 2009;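 active means inhibition past about -25% in most replicates, and total fluorescence under double the plate's negative control median, limit read from the data; inconclusive means replicates evenly split on the limit, or fluorescence at least double controls; inactive means too little inhibition in most replicates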;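 further: 0% = DMSO and -100% = 5 µM competing unlabeled TCR2 RNA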
JMJD2C inh: inhibitors of GASC-1 histone demethylase, primary screen, biochemical, fluorescence, DELFIA europium. Lysine-specific demethylase 4C (Homo sapiens), Q9H3R0. GST-JMJD2C(1-420) H3K9me3 demethylation. inhibition, % at 2.35 µM. AID 2099, 2009. actives 0.069% (n = 330,000);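 active means more than half of a compound's replicate wells show inhibition beyond 50%, single wells judged on their own value; inconclusive means some, but no more than half, of replicates pass 50% inhibition; inactive means no replicate passes 50% inhibition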;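 further: signal counts dimethyl H3K9 product captured on neutravidin plate; 0% = median of DMSO wells and 100% = 0.3 times that DMSO median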
Exocytosis inh: LAMP-1 surface exposure blockers, TALL-104 cells – cell-based, flow cytometry, MLPCN library, primary screen; TALL-104 LAMP-1 surface exposure; cells stimulated with thapsigargin and PMA; inhibition, % at 10 µM; actives 0.66% (n = 360,000); AID 651702, 2012;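 active means inhibition above about 55%, limit read from the data; inconclusive means no clear call, values can overlap the other calls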
V-ATPase pHluor: regulators of yeast V-ATPase proton pumping, primary screen, pHLuorin cytosolic pH fluorescence; AID 504577, 2011; S. cerevisiae; actives 0.37% (n = 350,000); response, % at 10 µM; in the data active means response mostly above about 7.3%, no sharp cut-off; inactive means mostly below about 5.4%; further: actives read high
VLA-4 inh: inhibition in human VLA-4 binding assay, primary screen, VLA-4 allosteric modulator project, MLPCN library, flow cytometry, VLA-4 expressing cells; ligand binding flow cytometry; inhibition, % (about 7 µM as worked out from the volumes in the protocol); actives 0.2% (n = 330,000); in the data active means inhibition above about 50%
Target sequence (P13612 whole entry, looked up): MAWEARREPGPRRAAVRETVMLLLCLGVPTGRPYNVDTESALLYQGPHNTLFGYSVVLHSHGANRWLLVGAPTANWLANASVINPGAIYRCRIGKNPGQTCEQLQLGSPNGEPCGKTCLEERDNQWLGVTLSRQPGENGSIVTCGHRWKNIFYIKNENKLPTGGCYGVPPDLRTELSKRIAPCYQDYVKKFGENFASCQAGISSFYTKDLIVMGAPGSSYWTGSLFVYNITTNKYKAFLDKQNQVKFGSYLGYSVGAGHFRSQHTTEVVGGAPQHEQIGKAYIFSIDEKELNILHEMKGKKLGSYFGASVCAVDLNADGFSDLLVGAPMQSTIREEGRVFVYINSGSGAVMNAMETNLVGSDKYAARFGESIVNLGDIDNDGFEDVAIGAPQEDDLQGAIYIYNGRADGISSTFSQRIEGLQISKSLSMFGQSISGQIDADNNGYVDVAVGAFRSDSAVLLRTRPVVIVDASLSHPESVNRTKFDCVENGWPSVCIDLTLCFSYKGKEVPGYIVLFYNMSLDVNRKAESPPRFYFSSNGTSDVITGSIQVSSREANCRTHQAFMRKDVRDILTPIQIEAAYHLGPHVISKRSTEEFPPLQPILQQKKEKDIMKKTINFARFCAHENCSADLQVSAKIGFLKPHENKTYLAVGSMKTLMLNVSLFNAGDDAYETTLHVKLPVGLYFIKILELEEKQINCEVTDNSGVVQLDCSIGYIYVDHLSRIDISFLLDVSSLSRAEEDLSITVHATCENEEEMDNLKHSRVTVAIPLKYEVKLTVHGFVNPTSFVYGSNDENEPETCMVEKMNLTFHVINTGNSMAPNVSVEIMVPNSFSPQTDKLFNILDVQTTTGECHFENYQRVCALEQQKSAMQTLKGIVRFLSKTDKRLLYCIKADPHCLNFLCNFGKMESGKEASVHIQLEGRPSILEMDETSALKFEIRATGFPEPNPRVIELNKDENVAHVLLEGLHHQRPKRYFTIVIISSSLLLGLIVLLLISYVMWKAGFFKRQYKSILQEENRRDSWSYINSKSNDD
Starred values were filed as active, the others as inactive; i = inactive; ? = inconclusive; · = no result given.

SMILES	HTR2A ag	MEX-5 binding	JMJD2C inh	Exocytosis inh	V-ATPase pHluor	VLA-4 inh
CCCCNC(=O)c1cc2c(=O)n3cccc(C)c3nc2n(Cc2ccncc2)c1=N	-3	-41*	-1	1	-11	6
CC(C(=O)N1CCc2ccccc21)N1CCN(Cc2ccc(Cl)cc2)CC1 (centres undefined)	-2	1	1	-2	1	-6
O=C(COC(=O)c1ccc(S(=O)(=O)NCc2ccco2)cc1)NCC1CCCCC1	5	1	-2	0	-1	14
COc1ccccc1N(CC(=O)NC1CCCC1)S(=O)(=O)c1ccc(C)cc1	1	-3	-6	16	-1	4
COc1cc(C2C(C(=O)/C=C/c3ccccc3)=C(O)C(=O)N2c2ccccn2)ccc1O (centres undefined)	-1	2	-7	3	1	-2
CCc1cccc(NC(=O)Cn2ncn3c(cc4ccccc43)c2=O)c1	1	-2	2	-5	3	26
Cn1c(=O)cc(-c2ccccc2)c2ccccc21	3	2	13	1	13*	6
O=C(NC1(Cc2ccccc2)CCN(Cc2ccc(-c3ccccc3)cc2)C1=O)c1ccccc1 (centres undefined)	10	·	-8	21	2	-9
O=C(NNC(=O)c1ccccc1O)c1ccc(S(=O)(=O)Nc2ccccc2F)cc1	3	-26*	16	-15	5	0
CN1C2CCC1/C(=C\c1ccc(F)cc1)C(=O)/C2=C/c1ccc(F)cc1	-6	-1	-13	-1	-3	13
Cc1cccc(NC(=S)N2CCN(Cc3ccccc3)CC2)c1C	-1	0	2	-2	16*	31
Cc1cc(N2CCC(C)CC2)c(F)cc1[N+](=O)[O-]	-1	3	-6	-2	4	12
Cc1ccc(S(=O)(=O)N2CCN(C(=O)COC(=O)c3ccccc3Cl)CC2)c(C)c1	17*	·	-1	1	4	-2
COc1ccc(Cn2c3ccc(OC)cc3c3nc4ccccc4nc32)cc1	1	-39*	6	-1	-2	6
Cc1cc(C)c2c(=O)n(CC(=O)N3CCC(N4CCCCC4)CC3)sc2n1	6	0	2	-1	0	-4
Cc1cccc(NC(=O)C2CCCN(S(=O)(=O)c3c(C)nn(C)c3C)C2)n1 (centres undefined)	0	-1	63*	-5	0	8
CCCCCCCCC[n+]1cccc2c3ccccc3ccc21	7	-1	4	56*	-6	-14
COCCNC(=O)c1cc2c(=O)n3cccc(C)c3nc2n(Cc2ccncc2)c1=N	3	4	0	2	-72	11
O=[N+]([O-])c1ccc2c3n([n+]([O-])c2c1)CCN=C3c1ccc(Cl)cc1	-2	-4	4	78*	-3	27
c1ccc(Nc2nc(N3CCCC3)nc(N3CCOCC3)n2)cc1	6	-1	-5	-9	6	5
CC(=O)c1ccc(S(=O)(=O)N2CCC(NC(=O)c3ccccc3)CC2)cc1	-4	2	-2	-5	-4	0
Cc1sc2ncn(/N=C/c3ccco3)c(=O)c2c1C	2	0	6	2	3	-7
NC(=S)N/N=C/c1cccc(O)c1O	2	-38*	-22	1	0	-22
Cc1ccn(CC(=O)N2CCCC(N3CCN(c4ccccc4F)CC3)C2)n1 (centres undefined)	2	4	-7	-1	-2	·
O=C(NC1CCN(Cc2ccccc2)CC1)c1ccc(S(=O)(=O)NCc2ccco2)cc1	-3	2	-3	-2	1	0
SMILES	HTR2A ag	MEX-5 binding	JMJD2C inh	Exocytosis inh	V-ATPase pHluor	VLA-4 inh
O=C(COC(=O)CSc1ccc([N+](=O)[O-])cc1)NC1CCCCCCC1	9	-4	-2	-3	-6	1
Cc1cc(N2CCCC2)c(F)cc1/C=C\[N+](=O)[O-]	6	9	-9	74*	7	·
CCOC(=O)C(C(=O)Nc1ccccn1)C1CCCCC1 (centres undefined)	-9	2	9	0	1	-3
Cc1ccc(N2CCN(S(=O)(=O)c3nnc(NC(=O)c4ccco4)s3)CC2)cc1	5	1	12	-1	0	0
COc1ccc(OCCCC(=O)Nc2ccc3c(c2)OCO3)cc1	1	-3	-11	0	16*	-12
COc1ccc(-c2cc(C(=O)N3CCN(c4ccccc4O)CC3)c3ccccc3n2)cc1OC	5	0	-2	-5	-1	-1
O=C(/C(=C/c1ccc(Cl)cc1)c1nc2ccccc2[nH]1)c1cccs1	-3	1	6	96*	-5	18
C/C(O)=c1/ccc2cccc3nc(C)nc1c23	1	-41*	5	21	-2	-117
CC1(C)CC(=O)C(=Cc2cn(-c3ccccc3)nc2-c2ccccc2)C(=O)C1	11	-1	17	56*	-3	8
Cc1ccc2nc(Cl)c(/C=C/C(=O)c3ccco3)cc2c1	-4	-2	3	86*	2	-4
O=C(c1ccccc1)N(C(=O)c1ccccc1)N1CCCC1	2	·	·	-2	-1	·
CC1(C(=O)NS(=O)(=O)Cc2ccccc2)CCN1C(=O)Cc1cc(F)ccc1F (centres undefined)	1	·	·	12	·	·
CN(C)CCCN=Cc1c(-c2ccccc2)[nH]n(-c2nc3ccccc3s2)c1=O	-3	-2	3	6	0	-1
CCOC(=O)C1=C(O)c2ccccc2C(=O)/C1=C\c1ccc(CC)cc1	2	4	-2	102*	-1	i
COc1ccc([C@H]2CC(=O)C=C(c3ccc4c(c3)OCCO4)C2)cc1	-1	·	1	-6	2	21
O=C1C2C3C=CC(CO)(O3)C2C(=O)N1c1ccc(-c2ccccc2)cc1 (centres undefined)	·	0	41	·	·	41
O=C(NCC(=O)N1CCOCC1)c1ccccc1	3	3	-2	-6	1	4
CNC(=O)C(=O)NCCCN1CCOCC1	2	0	-1	2	2	-14

Bioassay records as filed in PubChem.
